# PubChem BioAssay AID686979 (National Center for Advancing Translational Sciences (NCATS), 2013)
# In all, about 420,000 compounds went through this assay and about 50,000 (12%) were called active. Inconclusive results (about 26%) are left out. Calls follow the shape of the dose curve; as a rule, active = well fitted inhibition curve with a large enough effect; inconclusive = small, poorly fitted or top-dose-only effect; inactive = flat fitted curve, though single readings scatter. For the sample, actives were picked, then their nearest neighbours and some compounds at random.
# Test: qHTS for Inhibitors of human tyrosyl-DNA phosphodiesterase 1 (TDP1): qHTS in cells in presence of CPT; also: nearly all actives have a fitted effect of over 55% in size
# Details: chicken DT40 Tdp1-/-;hTDP1 cells + 20 nM CPT, ATP luminescence, 48 h; series mostly up to 46.2 µM; activity change, negative = growth inhibition: at the top concentration
# Summary of the method: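 Chicken DT40 Tdp1-/- cells complemented with human TDP1, 400 cells/well, exposed to compounds plus 20 nM camptothecin for at least 48 h at 37 C; viability read as ATP content by CellTiter-Glo luminescence.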
# % is scaled to controls: 0 for no effect and ±100 for the full control effect; potency is read from the fitted curve at half-maximal effect.
SMILES,"activity change, negative = growth inhibition",Potency
CCCC(O)(c1ccccc1)C(c1ccccc1)c1ccccn1 (centres undefined),-27.1% (inactive),
COc1cccc(-n2cc3c(c2-c2ccccc2)c(=O)n(C)c(=O)n3C)c1,,23.1 µM (active)
O=C(CC[C@H]1O[C@@H](n2ccc(=O)[nH]c2=O)[C@H](O)[C@@H]1O)N[C@H](Cc1ccccc1)C(=O)NCc1ccco1,7.85% (inactive),
COc1ccc(CNC(=O)C(C)n2nc(C)c3c(C)n(-c4ccccc4)nc3c2=O)c(OC)c1 (centres undefined),,16.4 µM (active)
CC(OC(=O)CNC(=O)c1ccc(Cl)c([N+](=O)[O-])c1)C(=O)NCc1ccco1 (centres undefined),9.09% (inactive),
CCCNC(=O)c1c(N)n(-c2ccc(S(N)(=O)=O)cc2)c2nc3ccccc3nc12,-3.73% (inactive),
CC(=O)Nc1ccc(NC(=S)NC(=O)/C=C/c2ccccc2)cc1,21.7% (inactive),
CCCCOc1ccc(-c2nnc(-c3ccco3)o2)cc1,-21.4% (inactive),
O=c1cc(CN2CCN(c3cccc(Cl)c3)CC2)c2cc3c(cc2o1)CCCC3,-28.5% (inactive),
Cn1nccc1CNC(=O)c1ccnn1C,0.35% (inactive),
CCNC(=S)N(CCN(CC)CC)Cc1cc2cc3c(cc2[nH]c1=O)OCO3,-19.8% (inactive),
COc1cc(-c2noc(-c3ccc(N4CCCC4)c([N+](=O)[O-])c3)n2)cc(OC)c1OC,-2.73% (inactive),
CCc1ccc(CN(C)C(=O)CCc2nnc(-c3ccc(-c4ccccc4)cc3)o2)nc1,,18.4 µM (active)
CCCCN1C(=O)C(CC(=O)NCc2cccs2)CC(C(=O)N2CCCCCC2)=C1C (centres undefined),-24.1% (inactive),
CCN1CCN(c2ccc(S(=O)(=O)N3CCCCC3)cc2NC(=O)c2cccc(NC(C)=O)c2)CC1,-7.38% (inactive),
Cc1ccc(C(=O)NCC(=O)NC2CC2)cc1,-25.1% (inactive),
CC(C)c1ccc(OCC(O)Cn2cnc3ccccc32)cc1 (centres undefined),,18.4 µM (active)
O=C(Nn1cnnc1)c1cc(Cl)ccc1Cl,-9.38% (inactive),
COc1ccc(OC)c(C(=O)c2ccc(Cl)cc2)c1,2.77% (inactive),
O=C(NCC1CCCO1)c1cc2c([nH]c3ccccc32)c(-c2ccc(F)cc2)n1 (centres undefined),,2.06 µM (active)
COc1ccccc1CNC(=O)c1ccc(CS(=O)(=O)c2ccccc2)o1,-0.755% (inactive),
C[C@H]1CN([C@@H](C)CO)C(=O)c2cc(-c3cccc(F)c3)cnc2O[C@@H]1CN(C)S(C)(=O)=O,4.29% (inactive),
CCCCc1ccc(NC(=O)NCc2cccnc2)cc1,-25% (inactive),
C[n+]1ccc(C(=O)NCc2ccccc2)cc1,2.67% (inactive),
CCCC(=O)NC(=S)Nc1ccc(CN2CCOCC2)cc1,4.02% (inactive),
CC(=O)Nc1cccc(-c2cc(NC=O)c3ncc(-c4ccc(F)c(Cl)c4)n3c2)c1,,23.1 µM (active)

SMILES,"activity change, negative = growth inhibition",Potency
CN(Cc1c(F)cccc1Cl)C(=O)COC(=O)Cn1cnc2ccccc2c1=O,6.46% (inactive),
Cc1ccc2oc(=O)c3cnn(CC(=O)N4CCN(c5cccc(Cl)c5)CC4)c3c2c1,-20.3% (inactive),
CCOC(=O)c1cc2c(=O)n3ccccc3nc2n(CC2CCCO2)c1=NC(=O)c1ccccc1Br (centres undefined),4.33% (inactive),
O=C(NCc1ccc(F)cc1)C1CCC(CNc2c(N3CCOCC3)c(=O)c2=O)CC1 (centres undefined),11.7% (inactive),
COCCNC(=O)C(c1ccc(C)cc1)N(C(=O)CCC(=O)Nc1ccccn1)c1cccc(C)c1 (centres undefined),-11% (inactive),
O=C(CSc1nnc(-c2ccc([N+](=O)[O-])cc2)o1)Nc1ccccn1,-12.2% (inactive),
O=c1c(-c2cccs2)nc2cnc(Oc3ccccc3)nc2n1-c1ccccc1,22.1% (inactive),
COc1cc(CN2CCC(n3nccc3NC(=O)CCCc3ccccc3)CC2)ccc1O,-29.8% (inactive),
Clc1cccc(N=C2NN=C(c3ccc4c(c3)OCCO4)CS2)c1,,20.6 µM (active)
Cc1cccc(-c2nc(SCC(=O)Nc3cc(C)on3)c3c(=O)n(C)c(=O)n(C)c3n2)c1,9.94% (inactive),
OCc1ccc(OCCCOc2cccc3cccnc23)cc1,-17.3% (inactive),
CCOC(=O)c1cnc2c(C)cc(Cl)cc2c1NCCc1ccc(OC)c(OC)c1,-26.6% (inactive),
CCOc1ncccc1C(=O)NCCc1ccc(OC)cc1,,18.4 µM (active)
Cc1cc(NS(=O)(=O)c2ccc(NC(=O)C(C)Oc3cccc(C)c3C)cc2)nc(C)n1 (centres undefined),7.99% (inactive),
COc1ccc(Cn2ccnc2SCC(=O)NCc2ccco2)cc1,-6.17% (inactive),
CCN1CCN(Cc2nc3c(c(=O)n(C)c(=O)n3C)n2CC(=O)c2ccccc2)CC1,-4.17% (inactive),
CN(C)S(=O)(=O)c1ccc(N2CCCC2)c(C(=O)Nc2cccc(F)c2)c1,10.3% (inactive),
Cc1nonc1NC(=O)c1oc2ccccc2c1C,-11% (inactive),
O=C(Cc1ccccc1)n1nc(-c2ccccc2)nc1NCc1ccco1,13.9% (inactive),
CN1c2ccc([N+](=O)[O-])cc2C(C)(C)C12C=Cc1cc(C(=O)O)ccc1O2 (centres undefined),1.71% (inactive),
O=c1oc(-c2ccco2)nc2sc3c(c12)CCCCC3,-6.64% (inactive),
CCCNC(=S)N1CCC(NC(=O)c2ccc(OC)cc2)CC1,-5.72% (inactive),
COc1ccc2c(C(=O)c3ccc(C)cc3)n(CCC(N)=O)[n+]([O-])c2c1,-8.64% (inactive),
CC1=C(C(=O)N2CCOCC2)CC(CC(=O)NCc2cccc3ccccc23)C(=O)N1CCC1=CCCCC1 (centres undefined),-11.8% (inactive),
Cc1ccc(CNC(=O)CSc2nnc3c(n2)[nH]c2ccc(F)cc23)cc1,9.5% (inactive),
Cc1ccsc1C(=O)N[C@@H](C)c1nnc2ccccn12,2.95% (inactive),

SMILES,"activity change, negative = growth inhibition",Potency
COc1ccc2occ(C(=O)c3ccc(N=C(C)N(C)C)cc3)c2c1,,16.4 µM (active)
CC[C@]12c3[nH]c4ccc(Cl)cc4c3CCN1C(=O)[C@@H](CC(=O)NCCN1CCOCC1)C[C@@H]2C(=O)N1CCN(C(=O)C2CC2)CC1,-14.3% (inactive),
C#CCOCCOCCOCCNc1nc(N2CCN(C(=O)C([C@@H](C)CC)n3cc(C(N)COC(=O)C(F)(F)F)nn3)CC2)nc(N2CCN(C(=O)[C@H](Cc3ccc(O)cc3)n3cc(C(N)[C@H](C)CC)nn3)CC2)n1 (some centres undefined),-7.81% (inactive),
c1ccc(-c2cc(-c3nnc4sc(-c5ccccn5)nn34)[nH]n2)cc1,,11.6 µM (active)
COc1ccc(C(=O)O/N=C(\N)c2ccccn2)cc1[N+](=O)[O-],-27.8% (inactive),
CC=CCn1c(SCCCc2ccccc2)nc2c1c(=O)[nH]c(=O)n2C,,20.6 µM (active)
COc1ccc(N(CC(=O)NC2CCCC2)C(=O)CS(=O)CC(=O)Nc2ccc3c(c2)OCO3)cc1 (centres undefined),-3.24% (inactive),
COc1cccc(-c2coc3cc4oc(=O)c(CC(=O)O)c(C)c4cc23)c1,0.503% (inactive),
CCOc1ccc(NC(=O)c2ccc(NC(=O)COC(=O)c3ccc(NC(=O)CC#N)cc3)cc2)cc1,-19.3% (inactive),
CCCCC[C@H]1CN(C2CCCCC2)C(=O)[C@@H]1CC(=O)NCc1ccc(OC)cc1,,16.4 µM (active)
Cc1ccc(S(=O)(=O)Nc2nc(N)n(-c3ccccc3)n2)cc1,1.91% (inactive),
Cc1ccc(CNC(=O)CCN2C(=O)[C@@H]3Cc4ccccc4CN3C2=O)cc1,-1.28% (inactive),
O=C(Cc1cccs1)N/N=C/c1ccc(OCc2ccccc2)cc1,2.58% (inactive),
COc1ccccc1NC(=O)CSc1nnc(Cc2cccn2C)n1-c1ccc(F)cc1,-7.4% (inactive),
C=CCOc1ccc(/C=C/C(=O)OCC(=O)NC(C)c2ccc(F)cc2)cc1 (centres undefined),-27.8% (inactive),
O=S1(=O)CSCS(=O)(=O)C1,-1.82% (inactive),
COc1cc(CO)ccc1OCC(=O)Nc1cccc2ccccc12,-13.7% (inactive),
CN(Cc1ccccc1)C(=O)c1cn(C)c2ccc(S(=O)(=O)N3CCCCC3)cc2c1=O,-0.632% (inactive),
O=C(Nc1ccccc1)c1ccco1,-13.8% (inactive),
Cn1c(=O)n(Cc2ccco2)c(=N)c2c3c(sc21)CCCC3,-26.4% (inactive),
COc1ccc(-c2ocnc2C(=O)Nc2ccc3c(c2)CCC3)cc1,-19.1% (inactive),
CC(C)C(NC(=O)c1c(F)cccc1F)C(=O)NCc1ccncc1 (centres undefined),-27.6% (inactive),
Cc1cccc(NS(=O)(=O)c2ccc(-c3cnc(C4CC4)o3)cc2)c1,,0.731 µM (active)
CCCOC(=O)c1ccc(N2C(=O)c3ccccc3C2=O)cc1,-3.9% (inactive),
CC(=O)Nc1cccc(Nc2nc(-c3cccs3)nc3ccccc23)c1,,16.4 µM (active)
CC(=O)NCC(=O)NC1CCCc2c1cnn2-c1ccccc1F (centres undefined),-4.57% (inactive),

SMILES,"activity change, negative = growth inhibition",Potency
O=C1c2oc3ccccc3c(=O)c2C(c2cccc(O)c2)N1c1ccccn1 (centres undefined),,20.6 µM (active)
O=C(CN1CCCCC1)Nc1ccccc1C(=O)NC1CC1,13.4% (inactive),
COc1ccc(-c2nnc(SC(=O)N3c4ccccc4Sc4ccccc43)o2)cc1,,8.2 µM (active)
O=C(Nc1c[nH]c(=O)[nH]c1=O)OCc1ccccc1,-14.3% (inactive),
COc1ccccc1NC(=O)c1ccc(N2CC3CC(C2)c2cccc(=O)n2C3)c(NC(=O)c2cccnc2)c1 (centres undefined),-14.7% (inactive),
CC(C)NC(=O)c1ccccc1S(=O)c1ccccc1C#N (centres undefined),-8.19% (inactive),
Cc1cccc(C(=O)Nc2ccc(CC(=O)O)cc2)c1,-0.617% (inactive),
O=C1[C@@H](c2ccccc2)[C@@H](c2ccccc2)N1c1cccnc1,,16.4 µM (active)
CCc1cc2c(N3CCN(c4nnc(CC)s4)CC3)ncnc2s1,,10.3 µM (active)
Cc1cn(C2CC(O)C(CO)O2)c(=O)n(CCCc2ccccc2)c1=O (centres undefined),-4.26% (inactive),
COc1ccc(CCNC(=O)c2cnc3sc(N4CCCCCC4)nn3c2=O)cc1OC,,11.6 µM (active)
CCN1CCN(c2ccc(/C=C/c3ccnc4ccccc34)cc2)CC1,,11.2 µM (active)
O=C(CNC(=O)c1ccc2ccccc2c1)Nc1ncccc1O,-13.9% (inactive),
COc1ccc(-c2nnc(SCC(=O)c3ccco3)n2-c2ccccc2)cc1,3.76% (inactive),
Cc1ccc(C(=O)Nc2c(-c3ccccc3)[nH][nH]c2=O)cc1,-3.84% (inactive),
Cc1c(O)cc(O)c2c(=O)c(-c3ccc(O)cc3)coc12,0.0845% (inactive),
O=C(OCC(=O)N1CCOCC1)c1ccc2ccccc2c1,1.63% (inactive),
COc1ccccc1/C=N/Nc1nc(C)c(C(C)=O)s1,-19.1% (inactive),
Cc1ccc(CSCC2Nc3ccc(C(=O)N4CCN(c5ccc(F)cc5)CC4)cc3NC2=O)cc1 (centres undefined),,16.4 µM (active)
CC(Sc1nnc(C2CC2)n1C1CC1)C(=O)Nc1ccc(C(N)=O)cc1 (centres undefined),-11.7% (inactive),
Cc1ccc(N=C2SCCCN2C(=O)c2cccc(N3C(=O)CCC3=O)c2)cc1Cl,-4.22% (inactive),
COCC1CCCN(C(=O)c2ccc3oc(C(C)C)nc3c2)C1 (centres undefined),-8.78% (inactive),
COc1ccc(C2C(C(C)=O)=C(O)C(=O)N2CCc2c[nH]c3ccccc23)cc1 (centres undefined),-10.4% (inactive),
CC(=O)NCCC(=O)Nc1cc(S(=O)(=O)N2CCCCC2)ccc1Oc1cccc(C)c1,-10.8% (inactive),
CC(C)CNC(=O)C(=O)NCC(c1ccc2c(c1)OCO2)N1CCOCC1 (centres undefined),3.18% (inactive),
Cc1nnc(SCc2cc(=O)c3cc(F)ccc3[nH]2)n1C,10% (inactive),
